Laboratory results taken from PubChem BioAssay (Tox21).
Results filed as inconclusive are left out. Calls of active or inactive are those of the source. Unless noted, calls follow the shape of the dose curve; as a rule, active = well fitted curve in the direction sought with a large enough effect in the repeat runs; inconclusive = weak or mixed curves; inactive = no such curve, though single readings can be large; an effect the other way counts as inactive or inconclusive.

Columns and labels:
[1] = qHTS assay to identify small molecule HDAC inhibitors - cell viability counter screen (AID 1259365); also: series mostly up to about 92 µM; nearly all actives have a fitted effect of over 50% in size
Method in brief: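 CellTiter-Glo luminescence (30 min, room temperature) reported viability after a 2 h compound exposure at 37 C. Cells: wild-type HCT-116, 1,500 per well, seeded the night before.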

[2] = qHTS assay to identify small molecule agonists of the sonic hedgehog signaling (Shh) pathway - cell viability counter screen (AID 1259366); also: nearly all actives have a fitted effect of over 50% in size
Method in brief: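 Cytotoxicity counter screen: CellTiter-Fluor reagent added after 23 h compound exposure, then 1 h at 37C and fluorescence read. Cells were 3T3 Gli1-Luc, seeded 2,000 per well and dosed 4 h post-plating.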

[3] = qHTS assay to identify small molecule antagonists of the sonic hedgehog signaling (Shh) pathway - cell viability counter screen (AID 1259367); also: nearly all actives have a fitted effect of over 55% in size
Method in brief: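 Cytotoxicity was assessed in parallel with Shh reporter activity by measuring live-cell protease fluorescence (CellTiter-Fluor) in NIH/3T3 cells stably carrying Gli1-Luc, treated with compound under conditioned medium stimulation for 23 hr plus 1 hr reagent incubation.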

[4] = qHTS assay to identify small molecule agonists of the sonic hedgehog signaling (Shh) pathway (AID 1259368; calls by dose curve;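 also: NIH/3T3-derived 3T3Gli1-Luc cells carrying a stable Gli1-driven firefly luciferase reporter; series mostly up to about 92 µM; nearly all actives have a fitted effect of over 15% in size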)
Method in brief: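 Hedgehog pathway agonism scored by increased firefly luciferase luminescence in 3T3Gli1-Luc cells treated 24 hr at 37 C; detection used a 30 min room-temperature reagent incubation.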

[5] = qHTS assay to identify small molecule antagonists of the sonic hedgehog signaling (Shh) pathway (AID 1259369; calls by dose curve; also: nearly all actives have a fitted effect of over 45% in size; also: potency is read from the fitted curve at half-maximal effect)
Method in brief: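 NIH/3T3 stable Gli1-Luc clone, 2,000 cells/well, 4hr settle; cpd + conditioned medium 24hr; Luc reagent 30min RT; luminescence.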

[6] = qHTS assay to identify small molecule agonists of the androgen receptor (AR) signaling pathway in the presence of an antagonist - cell viability counter screen (AID 1259379);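 also: MDA-kb2 human breast cancer cells carrying an MMTV luciferase reporter; series mostly up to about 92 µM; nearly all actives have a fitted effect of over 25% in size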
Method in brief: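 MDA-kb2 viability measured by CellTiter-Fluor fluorescence in the same wells as the luciferase signal; nilutamide 3.0uM final; 15-point compound titration; 16 hr at 37C.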

[7] = qHTS assay to identify small molecule agonists of the estrogen receptor beta (ER-beta) signaling pathway - cell viability counter screen (AID 1259380); also: nearly all actives have a fitted effect of over 30% in size; also: potency is read from the fitted curve at half-maximal effect
Method in brief: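 Measured: luminescence from CellTiter-Glo after 30 min at room temperature, added to wells already read for the LiveBLAzer FRET reporter (2 hr substrate); ER-beta-UAS-bla HEK293T cells had 16 hr compound treatment at 37C, 5% CO2.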

[8] = molecular target: Androgen receptor (Homo sapiens) (UniProt P10275); test: qHTS assay to identify small molecule agonists of the androgen receptor (AR) signaling pathway in the presence of an antagonist (AID 1259381; calls by dose curve; also: nearly all actives have a fitted effect of over 15% in size)
Sequence of Androgen receptor (Homo sapiens) (P10275 whole entry, looked up): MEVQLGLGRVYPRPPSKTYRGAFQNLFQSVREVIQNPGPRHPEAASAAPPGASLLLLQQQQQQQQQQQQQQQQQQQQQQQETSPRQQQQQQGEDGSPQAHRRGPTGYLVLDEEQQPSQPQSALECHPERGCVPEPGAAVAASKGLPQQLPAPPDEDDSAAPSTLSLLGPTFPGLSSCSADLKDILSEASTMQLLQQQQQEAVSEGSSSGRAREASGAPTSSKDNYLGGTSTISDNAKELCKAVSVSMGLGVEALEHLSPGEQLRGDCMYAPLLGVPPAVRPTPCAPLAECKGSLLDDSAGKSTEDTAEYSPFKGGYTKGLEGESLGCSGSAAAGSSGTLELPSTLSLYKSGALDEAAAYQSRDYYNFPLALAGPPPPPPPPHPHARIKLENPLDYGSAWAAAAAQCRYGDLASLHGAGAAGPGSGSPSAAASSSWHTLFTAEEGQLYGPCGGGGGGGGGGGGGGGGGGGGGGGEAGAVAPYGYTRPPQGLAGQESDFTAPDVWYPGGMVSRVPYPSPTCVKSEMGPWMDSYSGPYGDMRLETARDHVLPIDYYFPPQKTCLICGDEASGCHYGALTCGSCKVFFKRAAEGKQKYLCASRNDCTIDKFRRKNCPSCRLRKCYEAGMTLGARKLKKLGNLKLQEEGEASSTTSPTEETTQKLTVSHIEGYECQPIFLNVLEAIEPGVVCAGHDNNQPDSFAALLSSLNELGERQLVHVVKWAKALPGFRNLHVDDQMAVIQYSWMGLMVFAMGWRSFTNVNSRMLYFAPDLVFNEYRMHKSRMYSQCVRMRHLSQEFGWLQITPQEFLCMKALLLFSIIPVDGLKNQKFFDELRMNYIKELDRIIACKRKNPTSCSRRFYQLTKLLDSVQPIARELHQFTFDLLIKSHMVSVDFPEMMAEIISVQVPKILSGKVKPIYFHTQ
Method in brief: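 Luminescent ONE-Glo read, 30min at room temperature, follows 16hr compound exposure (15 concentrations) of MDA-kb2 cells at 37C, 0% CO2, with nilutamide added at 3.0uM final.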

[9] = molecular target: Estrogen receptor beta (Homo sapiens) (UniProt Q92731); test: qHTS assay to identify small molecule agonists of the estrogen receptor beta (ER-beta) signaling pathway (AID 1259377; active = well fitted activation curve with a large enough effect in the signal ratio in the repeat runs, not every such curve was filed as active; the % refers to the signal ratio)
Sequence of Estrogen receptor beta (Homo sapiens) (Q92731 whole entry, looked up): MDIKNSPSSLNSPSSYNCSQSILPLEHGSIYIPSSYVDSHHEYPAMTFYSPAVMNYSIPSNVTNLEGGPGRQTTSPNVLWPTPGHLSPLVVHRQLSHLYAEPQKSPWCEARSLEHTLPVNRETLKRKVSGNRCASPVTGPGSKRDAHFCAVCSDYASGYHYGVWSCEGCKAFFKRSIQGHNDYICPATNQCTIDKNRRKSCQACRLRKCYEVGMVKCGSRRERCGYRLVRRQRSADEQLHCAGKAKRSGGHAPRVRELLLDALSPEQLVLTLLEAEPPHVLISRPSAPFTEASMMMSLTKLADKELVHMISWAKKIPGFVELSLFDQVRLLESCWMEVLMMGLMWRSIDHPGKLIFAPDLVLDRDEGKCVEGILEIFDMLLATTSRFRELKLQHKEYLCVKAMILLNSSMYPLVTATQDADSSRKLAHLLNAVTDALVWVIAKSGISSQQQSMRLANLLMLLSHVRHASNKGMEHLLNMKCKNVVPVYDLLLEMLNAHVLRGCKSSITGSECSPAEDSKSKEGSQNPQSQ
Method in brief: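 Ratiometric beta-lactamase FRET read-out came after 2 h substrate loading at room temperature. It followed 16 h compound treatment at 37C of GripTite HEK293T cells carrying a UAS-bla reporter, plated in 2% charcoal-stripped FBS medium.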

[10] = molecular target: Estrogen receptor beta (Homo sapiens) (UniProt Q92731); test: qHTS assay to identify small molecule antagonists of the estrogen receptor beta (ER-beta) signaling pathway (AID 1259378; active = well fitted inhibition curve with a large enough effect in the signal ratio in the repeat runs, not every such curve was filed as active; the % refers to the signal ratio)
Method in brief: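 ER-beta-UAS-bla HEK293T (GripTite) cells in 2% charcoal-stripped FBS medium were preincubated 6 hr at 37C, dosed with compound, then stimulated with 1 nM E2 (final) for 16 hr; beta-lactamase reporter read by B/G FRET fluorescence after 2 hr substrate loading.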
% is scaled to controls: 0 for no effect and ±100 for the full control effect.

CCOC(=O)[C@H](CCc1ccccc1)N[C@H]1CS[C@H](c2cccs2)CN(CC(=O)O)C1=O
inactive: outcome [1] | outcome [2] | outcome [3] | outcome [4] | Potency [5] | outcome [6] | Potency [7] | outcome [8]

CCCOc1ccc(C(=O)OCCN(CC)CC)cc1N
inactive: outcome [1] | outcome [2] | outcome [4] | Potency [5] | Potency [9] | outcome [10] | outcome [6] | Potency [7]

COCCCOc1cc(C[C@@H](C[C@H](N)[C@@H](O)C[C@H](C(=O)NCC(C)(C)C(N)=O)C(C)C)C(C)C)ccc1OC
inactive: outcome [1] | outcome [2] | outcome [4] | Potency [5] | outcome [6] | Potency [7]

CCNC(=O)C(C)OC(=O)Nc1ccccc1 (stereo not drawn)
inactive: outcome [1] | outcome [2] | outcome [3] | outcome [4] | Potency [9] | outcome [10] | outcome [6] | Potency [7]

C[Si](C)(C)O[Si](O)(O)O
inactive: outcome [1] | outcome [2] | outcome [4] | Potency [5] | outcome [6] | Potency [7]

COC(=O)C(c1ccccc1Cl)N1CCc2sccc2C1 (stereo not drawn)
inactive: outcome [1] | outcome [2] | outcome [4] | Potency [5] | outcome [6] | Potency [7]

CCCCCCCCOCCC#N
inactive: outcome [1] | outcome [2] | outcome [4] | Potency [5] | Potency [9] | outcome [6] | Potency [7]

O=C(CCBr)N1CCN(C(=O)CCBr)CC1
inactive: outcome [1] | outcome [2] | outcome [4] | Potency [5] | outcome [6] | Potency [7]

C/C(Cl)=C/CCl
inactive: outcome [1] | outcome [2] | outcome [4] | Potency [5] | Potency [9] | outcome [10] | outcome [6] | Potency [7] | outcome [8]

COC(=O)/C=C(\C)CCC=C(C)C
inactive: outcome [1] | outcome [2] | outcome [4] | Potency [5] | Potency [9] | outcome [10] | outcome [6] | Potency [7]

CC(C)OC(=O)C(C(=O)OC(C)C)=C1SC=CS1
inactive: outcome [1] | outcome [2] | outcome [4] | outcome [6]
active: Potency [5] 4.73 µM | Potency [7] 18.8 µM

CCCCCCCCS(=O)(=O)O
inactive: outcome [1] | outcome [2] | outcome [4] | Potency [5] | outcome [10] | outcome [6] | Potency [7]

CC/C=C\CCCCCCCCCCOC(C)=O
inactive: outcome [1] | outcome [2] | outcome [4] | Potency [5] | Potency [9] | outcome [10] | outcome [6] | Potency [7]

CCCCN(CCCC)CCCCCCN(CCCC)CCCC
inactive: outcome [1] | outcome [2] | outcome [4] | Potency [5] | Potency [9] | outcome [10] | outcome [6] | Potency [7]

c1cc2ccc3ccc4ccc5cccc6c(c1)c2c3c4c56
inactive: activity change, negative = cytotoxicity [1] 2.08% [at 3.27 µM] | viability change, negative = cytotoxic [2] 2.39% [at 3.27 µM] | activity change [4] 0.83% [at 3.27 µM] | activity change, negative = inhibition [5] 17.2% [at 3.27 µM] | activity, negative = inhibition [10] 4.07% [at 3.27 µM] | activity change, negative = cytotoxicity [6] 2.9% [at 3.27 µM] | activity change, negative = cytotoxicity [7] 0.89% [at 3.32 µM]

Cc1cc(C)c(C)c(C)c1
inactive: outcome [1] | outcome [2] | outcome [4] | Potency [5] | outcome [10] | outcome [6] | Potency [7]

CCOc1ccccc1OCCN[C@H](C)Cc1ccc(OC)c(S(N)(=O)=O)c1
inactive: outcome [1] | outcome [2] | outcome [3] | outcome [4] | Potency [9] | outcome [10] | outcome [6] | Potency [7]

Clc1ccc2c(c1)Nc1ccccc1S2
inactive: outcome [1] | outcome [2] | outcome [3] | outcome [4] | Potency [5] | outcome [6] | Potency [7] | outcome [8]

CN(C)CCc1c[nH]c2ccc(C[C@H]3COC(=O)N3)cc12
inactive: outcome [1] | outcome [2] | outcome [4] | Potency [5] | Potency [9] | outcome [10] | outcome [6] | Potency [7]

CCCCCCCCCCCCCCCC/C=C/C1CC(=O)OC1=O (stereo not drawn)
inactive: outcome [1] | outcome [2] | outcome [3] | outcome [4] | Potency [9] | outcome [10] | outcome [6] | Potency [7]

CC(C)=CCC/C(C)=C\C#N
inactive: outcome [1] | outcome [2] | outcome [4] | Potency [5] | outcome [6]

C=CC(=O)CC
inactive: outcome [1] | outcome [2] | outcome [3] | outcome [4] | Potency [9] | outcome [10] | outcome [6] | Potency [7]

Cc1ccc(O)c(C(=O)c2ccccc2)c1
inactive: outcome [1] | outcome [2] | outcome [3] | outcome [4] | Potency [5] | outcome [6] | Potency [7] | outcome [8]

CN(C)CCC[C@@]1(c2ccc(F)cc2)OCc2cc(C#N)ccc21
active: Potency [7] 2.98 µM
inactive: outcome [1] | outcome [2] | outcome [3] | outcome [4] | outcome [6]

COc1cnc(NS(=O)(=O)c2ccc(N)cc2)nc1
inactive: outcome [1] | outcome [2] | outcome [4] | Potency [5] | Potency [9] | outcome [10] | outcome [6] | Potency [7]

O=S(=O)(O)c1cc(I)c(O)c2ncccc12
inactive: outcome [1] | outcome [2] | outcome [4] | Potency [5] | Potency [9] | outcome [10] | outcome [6] | Potency [7]

CCCCNCC
inactive: outcome [1] | outcome [2] | outcome [4] | Potency [5] | outcome [6] | Potency [7]

CC(=O)OC/C=C(/C)CCC=C(C)C
inactive: outcome [1] | outcome [2] | outcome [4] | Potency [5] | outcome [6] | Potency [7]

CC(C)C(=O)Nc1cccc(C2CN3CCSC3=N2)c1 (stereo not drawn)
inactive: outcome [1] | outcome [2] | outcome [3] | outcome [4] | Potency [9] | outcome [10] | outcome [6] | Potency [7] | outcome [8]

C=CCOC(=O)CCCCCCCC
inactive: outcome [1] | outcome [2] | outcome [4] | Potency [5] | outcome [10] | outcome [6] | Potency [7]
